# The panel holds about 79,000 compounds, 15% with a hit somewhere; the sample as a whole holds those more often. Unmarked numbers belong to inactive results. The source made the active and inactive calls. Rule as the data show it: active = growth inhibition above about 70%; inactive = the rest.
# How the values were obtained:
# [1] = NCI Yeast Anticancer Drug Screen. Data for the rad50 strain (AID 155);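 also: 0% = growth of vehicle-only cultures of the same strain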; conditions: S. cerevisiae rad50 strain growth inhibition; at 50.0 µM; stronger effect = higher value
# Procedure, shortened: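 A DNA repair-deficient yeast mutant serves as the test organism; compound-induced growth inhibition is calculated against vehicle-treated cells.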
# [2] = NCI Yeast Anticancer Drug Screen. Data for the cln2 rad14 strain (AID 165);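 also: 0% = growth equal to vehicle treated cultures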; conditions: S. cerevisiae cln2 rad14 strain, at 50.0 µM, stronger effect = higher value
# Procedure, shortened: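 Growth of compound-exposed yeast (cln2 rad14 genotype) measured and expressed as inhibition relative to vehicle.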
# [3] = NCI Yeast Anticancer Drug Screen. Data for the bub3 strain (AID 167); conditions: S. cerevisiae bub3 mutant strain, at 50.0 µM, stronger effect = higher value
# Procedure, shortened: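 Inhibition values come from growth of compound-treated mutant yeast normalised to vehicle-treated controls.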
# [4] = NCI Yeast Anticancer Drug Screen. Data for the mlh1 rad18 strain (AID 175); conditions: S. cerevisiae mlh1 rad18 strain growth inhibition; at 50.0 µM; stronger effect = higher value
# Procedure, shortened: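 In this whole-cell yeast screen, a strain with altered DNA damage repair is challenged with compound, and its growth is measured against matched vehicle-treated controls.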
# [5] = NCI Yeast Anticancer Drug Screen. Data for the sgs1 mgt1 strain (AID 161);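 also: 0% = growth of cultures given vehicle only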; conditions: S. cerevisiae sgs1 mgt1 strain, at 50.0 µM, stronger effect = higher value
# Procedure, shortened: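 Genetically altered yeast, compound exposure, growth inhibition relative to vehicle.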
# [6] = NCI Yeast Anticancer Drug Screen. Data for the mec2-1 strain (AID 157); conditions: S. cerevisiae mec2-1 strain, at 50.0 µM, stronger effect = higher value
# Procedure, shortened: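 Test agents were screened against the mec2-1 yeast strain, with defined DNA repair or cell cycle alteration. Growth was scored as inhibition against vehicle-only controls.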
SMILES,growth inhibition [1],growth inhibition [2],growth inhibition [3],growth inhibition [4],growth inhibition [5],growth inhibition [6] [%]
CCOC(=O)[n+]1c(C)ccc2ccccc21,-20%,-23.8%,11%,-13.8%,–,–
O=CC(O)C(O)C(O)C(O)COC(=S)OCC(O)C(O)C(O)C(O)C=O (stereo not given) (tested in a mixture with another compound),-4.35%,-3.1%,6.05%,-4.25%,-2.85%,–
Cc1ccc(OCC(=O)C2CSc3ccc(Cl)cc32)cc1 (stereo not given),67.8%,70.6% (active),75.7% (active),73.5% (active),26.4%,–
Cc1cccc(C[N+](C)(C)CCO)c1C,-0.5%,6.7%,3.45%,-20.6%,3.4%,–
COc1cc(C=O)cc([N+](=O)[O-])c1O,-2.2%,1.05%,-0.45%,-6.1%,-2.2%,–
C/C(CC(=O)Nc1ccc(Cl)cc1)=N\NC(N)=S,-7.95%,20.4%,-3.75%,-0.6%,9.6%,–
Cc1ccc(N=Cc2cc(Br)ccc2O)cc1Cl,98.6% (active),95% (active),98.7% (active),96.8% (active),99.1% (active),–
O=[N+]([O-])c1ccc(OP2(Oc3ccc([N+](=O)[O-])cc3)=NP(Oc3ccc([N+](=O)[O-])cc3)(Oc3ccc([N+](=O)[O-])cc3)=NP(Oc3ccc([N+](=O)[O-])cc3)(Oc3ccc([N+](=O)[O-])cc3)=NP(Oc3ccc([N+](=O)[O-])cc3)(Oc3ccc([N+](=O)[O-])cc3)=N2)cc1,-4.5%,-3.7%,-1.65%,–,-6.35%,–
O=C(O)C(Nc1ccccc1)c1ccccc1 (stereo not given),13.4%,-21.9%,4.65%,-6.95%,9.45%,–
Cc1[nH]c(=O)[nH]c(=O)c1/C=C/C(=O)NC(CO)CS(C)=O (stereo not given),-1.5%,6.1%,0.75%,7.05%,0.75%,–
O=C(c1ccccc1)N1CC2CCC1CN2C(=O)c1ccccc1,15.8%,6.95%,42.7%,-8.45%,4%,–
O=C(Nc1nccs1)c1c(O)nc2sccn2c1=O,8.7%,22.4%,14.8%,-12.6%,18.9%,–
COC1(OC)N=C(N)C2(C#N)C(C)=C3NCN(C)N=C3C12C#N (stereo not given),8.15%,-6.7%,-33.8%,-51%,-44%,–
CC1=CC(=O)/C(=C\c2ccc3c(c2)OCO3)C(C)(C)C1,-23.1%,-19.4%,52.3%,-1.5%,4.5%,–
C=CCSc1ncnc2nc[nH]c12,7.9%,-3.15%,-0.45%,9.1%,1.55%,–
NC(=O)C(Cc1ccccc1)NC(=O)C1CCCN1 (stereo not given),4.2%,-33.9%,-6.1%,24.6%,2.5%,–
Nc1cn(Cc2ccccc2)c2nc(/C=C3/C=CC=CC3=O)c(O)n12,2.25%,-5.45%,0.9%,8.85%,-6.9%,–
O=C(CC(C(=O)c1cccs1)c1ccsc1)c1ccc(Cl)s1 (stereo not given),-5.35%,4.2%,-2.2%,-5.05%,-11.1%,–
Cc1cc(C)c(S(=O)(=O)O)cc1N,-2.55%,-42%,-0.05%,-26.1%,6.1%,–
CCOc1ccccc1/C=C(\C#N)c1cccc(Cl)c1,42.6%,13.8%,19.5%,-4.15%,29.9%,–
COc1ccc([N+](=O)[O-])cc1NC(=O)Nc1ccc(F)c([N+](=O)[O-])c1,8.6%,0.2%,-3.8%,6.3%,-6.3%,–

SMILES,growth inhibition [1],growth inhibition [2],growth inhibition [3],growth inhibition [4],growth inhibition [5],growth inhibition [6] [%]
O=C1O/C(=C2/OC(=O)c3ccccc32)c2ccccc21,-8.05%,-44%,–,-0.65%,-3.75%,–
c1ccc(CC[n+]2ccncc2)cc1,-8.75%,-10.2%,7.15%,-17.3%,-8.4%,–
CC1CN(C(=S)Nc2cccc3ccccc23)CC(C)O1 (stereo not given),19.4%,22%,44.8%,7.8%,44.9%,–
Cc1ccc2snc(C(=O)O)c2c1[N+](=O)[O-],16.7%,-1.65%,-13.6%,8.6%,4.1%,–
Cc1ccccc1NC(=O)CC(=O)N1N=C(N(CCC#N)c2ccccc2Cl)CC1c1ccccc1 (stereo not given),4.1%,16.4%,-10.1%,-8.3%,-39.3%,–
CC1(C)C2CCC1(C)C(OC(=O)C1OC(O)C(O)C(O)C1O)C2 (stereo not given),-1.3%,-2.75%,27.6%,28.9%,12.8%,–
Cc1ccc(N(C(=O)CC(=O)NN)C(=O)c2ccccc2Cl)cc1,-12.4%,27%,4%,-5.9%,-8.25%,–
C[C@H](OCc1ccccc1)C(=O)N1CCS(=O)(=O)N2CCC[C@@H]2C1=O,5.05%,19.4%,-5.9%,-17.9%,-18.2%,–
O=C(O)/C=C/C(=O)Nc1ccccc1NC(=O)/C=C/C(=O)O,15.2%,27.8%,19.9%,-1.9%,31.2%,–
O=C(c1ccc(Cl)cc1)C(C(c1ccccc1[N+](=O)[O-])N1CCCCC1)N1CCCCC1 (stereo not given),-15.1%,-30.8%,-23.6%,2.15%,-10.4%,–
NC(=O)Nc1cccc(C(=O)O)c1C(=O)O,-29.4%,-33.6%,-13.1%,-28.4%,-18.1%,–
O=C(O)c1nn(-c2ccccc2)c2c1CSc1ccccc1-2,35.5%,27.2%,16.9%,–,25.6%,–
N#CC(=S)Nc1ccc(Cl)c(Cl)c1,-4.8%,-36%,-1.95%,31.8%,22.6%,–
Nc1c(Cl)cc2c(c1Br)C(=O)c1ccccc1C2=O,13.7%,23.4%,11.9%,19.5%,1.1%,–
N#CCC1(O)c2ccccc2-c2ccccc21,-11.9%,-6.25%,1.4%,9.9%,8%,–
CCOc1ccc2nc(NC(=O)/C(CC(=O)CC(C3=C(O)c4ccccc4CC3=O)c3ccccc3)=N\O)sc2c1 (stereo not given),-0.85%,-18.6%,-0.25%,-20.1%,–,–
CCCCOCCOC(=O)c1ccccc1C(=O)OCCOCCCC,–,-49%,-23.1%,-25%,-49.4%,-42.4
CC(C)(C)[Si](C)(C)OCC1OC(n2cnc3c(N)ncnc32)C(O)C1O (stereo not given),–,-0.2%,3.5%,-2.35%,4.85%,-15.2
CC(=O)NC(c1ccccc1)(c1ccccc1)c1ccccc1,–,5.2%,31.1%,19.5%,14.8%,8.15
O=[N+]([O-])c1cc2ccccc2nc1-c1ccccc1,–,6.95%,7.2%,6.15%,-0.55%,4.2
CC(C)N(CSc1ccc([N+](=O)[O-])cc1)CSc1ccc([N+](=O)[O-])cc1,–,-4.1%,-4.7%,-1%,4.1%,5.75
